# Screening results (PubChem BioAssay)
# GLP-1R inv ag – acts as inverse agonist at human GLP-1 receptor | P43220 | HEK293 GLP-1R CRE-luciferase, luminescence, 24 h; GLP-1R form is constitutively active | Potency, µM (series often up to 38.3 µM), inactives show top-dose activity change, negative = inhibition, hits mostly inhibitors | actives 1.6% (n = 410,000) | AID 624417; also: % is scaled to controls: 0 for no effect and ±100 for the full control effect; nearly all actives have a fitted effect of over 55% in size
# Target sequence (P43220 whole entry, looked up): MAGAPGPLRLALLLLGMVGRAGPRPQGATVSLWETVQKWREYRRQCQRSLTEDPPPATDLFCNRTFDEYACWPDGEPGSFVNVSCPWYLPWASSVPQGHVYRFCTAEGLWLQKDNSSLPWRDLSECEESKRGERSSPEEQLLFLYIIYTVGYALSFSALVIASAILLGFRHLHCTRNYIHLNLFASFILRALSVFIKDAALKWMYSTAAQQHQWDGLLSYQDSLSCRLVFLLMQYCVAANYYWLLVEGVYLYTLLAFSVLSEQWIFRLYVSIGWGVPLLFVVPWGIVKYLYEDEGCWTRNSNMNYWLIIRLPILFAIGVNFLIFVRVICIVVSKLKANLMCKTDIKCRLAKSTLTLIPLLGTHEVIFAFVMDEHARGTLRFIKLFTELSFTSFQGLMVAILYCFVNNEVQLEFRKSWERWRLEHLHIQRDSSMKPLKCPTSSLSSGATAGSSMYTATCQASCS
#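 Inverse agonists were sought by their lowering of basal cAMP reporter luciferase output in HEK293 cells stably carrying constitutively active human GLP-1R, after 24 h compound treatment.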
# GLP-1R agonist – activates the human GLP-1 receptor | P43220 | HEK293 GLP-1R CRE-luciferase, luminescence, 4-6 h; cells express a hypersensitive GLP-1R form | Potency, µM (series often up to 45.6 µM), without a hit: at the top dose activation, usual class: activators | actives 0.007% (n = 380,000) | AID 624172; also: % of control where 0% means no effect
# TGFb SMAD3 inh – inhibitors of TGF-b signaling | actives 1.2% (n = 410,000) | HepG2 CAGA-GFP TGF-b/SMAD3 reporter, GFP fluorescence, 18 h; TGF-beta stimulated, 500 pg/mL final | AID 588855 | Potency, µM (titrated, usually from 46.1 µM), for inactives: top-dose activity, negative = inhibition, hits mostly inhibitors; also: % is scaled to controls: 0 for no effect and ±100 for the full control effect; nearly all actives have a fitted effect of over 65% in size
#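 Read-out: total well GFP (ex488/em500-530) summed from mean per-cell fluorescence. Cells: HEPG2 CAGA-GFP, 1% FBS DMEM, 18 h at 37 degrees C with 500 pg/mL final TGF-beta. Unstimulated wells served as the full-inhibition control; stimulated DMSO wells = 0%.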
# HepG2 tox – counter-screen for TGF-b inhibitors: cytotoxicity in HepG2 cells; Potency, µM (top dose mostly 46.1 µM), without a hit: at the top dose activity change, negative = cytotoxicity, most hits filed as cytotoxic; AID 588856; HepG2 CAGA-GFP viability, ATP luminescence, 18 h; actives 0.76% (n = 410,000)
#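 HepG2 CAGA-GFP cells (1000/well, DMEM with 1% FBS) received compound, then TGF-beta at 500 pg/mL final, and were incubated 18 hours at 37 degrees C. Viability was read by CellTiter-Glo luminescence. Media-only wells were set as complete cell-killing and DMSO as no toxicity.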
# ATXN2 expr inh – reduces ATXN2 reporter expression in HEK-293 cells. Potency, µM (highest dose often 57 µM), inactives show at the top dose activity change, negative = inhibition, hits mostly inhibitors. HEK-293 ATXN2-luciferase reporter, luminescence, 24 h. actives 0.72% (n = 360,000); also: % is scaled to controls: 0 for no effect and ±100 for the full control effect; nearly all actives have a fitted effect of over 55% in size
#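 ATXN2-luciferase reporter cells (luciferase flanked by upstream and downstream ATXN2 gene portions) were treated 24 h at 37 °C with compounds at up to 57 uM. SteadyGlo luminescence gave expression; GF-AFC fluorescence gave viability.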
# ATXN viability – cell viability loss in ATXN counter-screen; Potency, µM (titrated, usually from 56.7 µM), most hits filed as cytotoxic; actives 0.49% (n = 400,000); AID 651635; S2 cells (HEK-293 line with an ATXN2-luciferase reporter) viability, CellTiter-Fluor protease fluorescence, 24 h; also: nearly all actives have a fitted effect of over 40% in size
# Numbers without * were called inactive; i = inactive; ? = inconclusive; . = no result given; [ ] = remark or other dose. In the library only some 3.7% were active in any assay of this set; here they are far more common. Calls follow the shape of the dose curve; as a rule, active = well fitted curve in the direction sought with a large enough effect; inconclusive = small, poorly fitted or top-dose-only effect, or another doubt; inactive = no such curve, though single readings can be large; an effect the other way counts as inactive or inconclusive. Potency is read from the fitted curve at half-maximal effect.
SMILES,GLP-1R inv ag,GLP-1R agonist,TGFb SMAD3 inh,HepG2 tox,ATXN2 expr inh,ATXN viability
O=C(CSCc1ccc(F)cc1)N1CCc2c([nH]c3ccccc23)C1c1ccc(F)cc1 (stereo not drawn),4.47µM*,.,?,-41.5%,.,.
CCn1nc(C)cc1C(=O)Sc1ccc(Cl)cc1Cl,?,-4.4%,?,-23.1%,-26.8%,i
CCCCCCCCCC[n+]1cccc(Br)c1,.,.,?,-30.5%,.,.
O=C(Oc1ccc(Cl)c2cccnc12)c1cccc([N+](=O)[O-])c1,5.01µM*,27.3%,14.1µM*,-55.8%,-16.1%,i
Cc1ccc(C)c(CN2C(=O)c3ccccc3S(=O)c3ccc(C(=O)N4CCN(c5ccccn5)CC4)cc32)c1 (stereo not drawn),2.24µM*,14.2%,14.7%,-28.0%,-36.5%,?
Cc1ccc(S(=O)(=O)Cc2ccc(C(=O)N3CCN(c4cccc(C)c4C)CC3)o2)cc1,5.01µM*,13.1%,?,-40.5%,?,i
CC1=C(C(=O)Nc2ccccc2)C(c2ccc(C)cc2)N=C(Nc2nc3ccccc3o2)N1 (stereo not drawn),?,-13.0%,?,11.2µM*,?,?
CN1CCCN(C(=O)[C@@H]2C[C@@H](Sc3nc4ccccc4[nH]3)CN2Cc2ccc(-c3ccccc3)cc2)CC1,.,.,.,.,.,i
COc1ccc(S(=O)(=O)N2CCCCCC2)cc1NC(=O)Cc1cccc(C(F)(F)F)c1,10µM*,8.3%,-21.8%,-9.1%,.,?
COc1ccc2oc(C(=O)Nc3ccc(S(=O)(=O)N(C)C4CCN(C)CC4)cc3)c(C)c2c1,?,16.8%,?,12.6µM*,?,?
COc1ccc(-c2[nH]c(-c3ccccc3)nc2SCC(=O)Nc2ccc3c(c2)OCCO3)cc1,?,.,-21.9%,-5.0%,?,?
Cc1ccc2c(c1)c1c(n2CC(O)CNC(C)(C)C)CCCC1 (stereo not drawn),10µM*,3.4%,?,-62.9%,-21.5%,?
O=C(CNc1cccc(S(=O)(=O)N2CCCCC2)c1)Nc1ccc(C(F)(F)F)cc1,?,12.1%,-26.8%,-25.1%,.,?
O=C(c1ccccc1)C(CCC(CN1CCOCC1)C(=O)c1ccccc1)CN1CCOCC1 (stereo not drawn),?,-37.6%,?,-104.2%,22.4µM*,.
O=C(OCn1ncc(Br)c(Br)c1=O)c1ccccc1Cl,?,-21.5%,12.6µM*,17.8µM*,7.94µM*,10µM*
COc1cc(CCNC2=CC(=O)c3ncccc3C2=O)ccc1O,?,-12.6%,?,2.51µM*,23.8µM*,.
CC(C)OC(=O)c1cccc(C(=O)Oc2ccccc2)n1,9.4%,-4.0%,0.4%,19.1%,0.9%,i
CCCCC[C@H](O)/C=C/C1C(=O)C=C[C@H]1C/C=C\CCCC(=O)OC (stereo partly drawn),1.0%,-18.2%,22.4µM*,-76.0%,?,.
Cc1ccc(-c2cn3nc(C)c(C)nc3n2)cc1,1.41µM*,-36.2%,14.0%,-30.0%,6.31µM*,.
COc1ccccc1N1CCN(C(=O)CSc2nc3ccccc3nc2N2CCCCC2)CC1,5.01µM*,6.3%,?,-10.1%,-1.3%,?
COC(=O)C1=C(C)N(Cc2ccccc2)C(=NCCc2ccccn2)N[C@H]1c1cccc(C(F)(F)F)c1,?,4.6%,?,-82.7%,35.5µM*,?
CCN1CCN(CCNC(=O)c2ccc(/C=C3\Sc4ccccc4N(Cc4ccccc4F)C3=O)cc2)CC1,?,7.9%,?,14.1µM*,?,i
CC(C)n1nc(-c2cc3cc(O)ccc3[nH]2)c2c(N)ncnc21,.,.,.,.,5.01µM*,?
Cc1oc(-c2ccccc2Cl)nc1CS(=O)(=O)CC(=O)NC(C)CCc1ccccc1 (stereo not drawn),10µM*,-2.9%,10µM*,-14.0%,?,?
COc1cccc(C2CC(=O)Nc3cc4c(cc32)CCC4)c1 (stereo not drawn),?,13.0%,-25.0%,-17.5%,.,?
SMILES,GLP-1R inv ag,GLP-1R agonist,TGFb SMAD3 inh,HepG2 tox,ATXN2 expr inh,ATXN viability
Cc1ccc(NC(=O)NC2CCCc3ccccc32)cc1 (stereo not drawn),?,3.9%,-4.4%,-13.7%,16.1%,i
C=C1/C(=C\C=C2/CCC[C@@]3(C)[C@@H]([C@H](C)OCCC(C)(C)O)CC[C@@H]23)C[C@@H](O)C[C@@H]1O,.,1.4%,.,.,.,.
COc1ccc(-n2c(C)cc(/C=C3/SC(=S)N(C)C3=O)c2C)cc1,-16.2%,-2.3%,-6.3%,-2.4%,28.0%,i
O=C1C(Cl)=C(NCCCN2CCOCC2)C(=O)c2ccccc21,9.5%,7.9%,?,-41.5%,?,?
C=C1CCN([C@H](C(=O)NCc2ccc(Cl)c(Cl)c2)C(C)C)S(=O)(=O)c2ccccc21,10µM*,-7.4%,?,-49.1%,-11.1%,i
O=C(O)CCC(=O)Nc1ccc(-n2ccc(C(F)(F)F)n2)cc1,5.1%,8.8%,-7.8%,3.0%,4.4%,i
CC(C)c1ccc(C(=O)CN2C(=O)NC3(CCc4ccccc43)C2=O)cc1 (stereo not drawn),2.51µM*,-0.7%,66.0%,-43.3%,-10.8%,i
Cc1ccccc1C(=O)NC(=S)N(C)C1CCCCC1,?,-1.5%,8.8%,-3.9%,28.3%,i
CC(C)N(C(=O)COC(=O)c1cccc(S(=O)(=O)N2CC3(C)CC2CC(C)(C)C3)c1)C(C)C (stereo not drawn),?,-1.5%,?,-30.4%,-16.2%,i
CCCOC(=O)c1ccc(Oc2cn[nH]c2-c2ccc(OCC)cc2O)cc1,10µM*,-25.6%,?,-110.8%,?,?
Cc1ccc(S(=O)(=O)CCC(=O)OCC(=O)c2cc(C)ccc2C)cc1,4.8%,-7.6%,1.3%,-2.9%,7.7%,i
Cc1cc(/C=C\c2ccc3cc(N(C)C)ccc3[n+]2C)c(C)n1-c1ccccc1,2µM*,-0.3%,?,-24.8%,1µM*,3.98µM*
CCn1nc(C)cc1C(=O)Sc1cccc(Br)c1,-16.1%,-0.5%,?,20µM*,-1.9%,i
COc1ccc([C@H]2CC(=O)C=C(c3ccc(Cl)cc3C)C2)cc1,-2.5%,5.8%,?,-1.5%,-3.5%,i
CCCS(=O)(=O)NCc1c(C)ncc2c1CCN(C(=O)/C=C/c1ccccc1)C2,.,.,.,.,.,i
O=C(NCc1cccc(Cl)c1)c1cc2ccc3cccnc3c2[nH]1,8.1%,.,-7.3%,-15.8%,.,.
OC1(c2cccnc2)CCN(Cc2ccc3c(c2)CN(Cc2ccc(F)c(F)c2)CCO3)CC1,.,.,.,.,.,i
